# Values joined by “and” are separate entries in the source; they are usually repeats but may differ in a detail not shown here. Equal entries are not always repeated. Records with an inconclusive call do not appear. Active and inactive are the calls of the source. Unless noted, the limit is not given here; nearly all actives have AC50 up to about 26 µM.
# Key:
# [1] = viability loss in pontine glioma line – cell-based, SU-DIPG-XVII, MIPE5.0, CellTiter-Glo, qHTS, dose response (AID 1347060); settings: CellTiter-Glo ATP luminescence;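 as to AC50: cells exposed to compound for 48 hours before viability readout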
# [2] = viability loss in pontine glioma line – cell-based, SU-DIPG-XIII, MIPE5.0, CellTiter-Glo, qHTS, dose response (AID 1347064; cut-off not given, nearly all actives have AC50 up to about 23 µM;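 as to AC50: cells exposed to compound for 48 hours before the viability read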); settings: CellTiter-Glo ATP luminescence
# [3] = JHH-DIPG-1 glioma cell viability, MIPE5.0 library, CellTiter-Glo luminescence, qHTS (AID 1347067); settings: JHH-DIPG-1 glioma viability, CellTiter-Glo ATP luminescence;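 also: cells exposed to compound for 48 hours before readout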
# [4] = growth inhibition of DIPG cells – cell-based, MIPE5.0 library, qHTS (AID 1347068; cut-off not given, nearly all actives have IC50 up to about 30 µM;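 as to IC50: cells exposed to compound for 48 hours before viability readout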); settings: SU-DIPG-XXV viability
# [5] = viability loss in pontine glioma line – cell-based, SU-DIPG-XXV, MIPE5.0, CellTiter-Glo, qHTS, dose response (AID 1347065); settings: CellTiter-Glo ATP luminescence;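 also: cells exposed to compound for 48 hours before ATP readout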
# [6] = viability loss with induced miR-34 in A549 – imaging, A549 dox-inducible miR-34, nuclei and caspase counts, primary screen (AID 1347080;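 active = compounds whose cell count with miR-34 switched on is under 0.7 times the count with it off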); settings: A549 miR-34 inducible, Hoechst nuclei count, 48 h
# [7] = MELAS cybrid and Rieske KO viability enhancers – cell-based, MELAS cybrids, Rieske KO mouse fibroblasts, CellTiter-Glo, primary screen (AID 1508586;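 active = mean z-score across replicates of 1.96 or higher in either the MELAS or the Rieske mutant cell line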;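 also: z relative to plate mean and SD of compound and empty wells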); settings: low glucose
# [8] = stronger effect = lower value, cell number ratio, induced over uninduced
# [9] = measured here: relative caspase fold change +Dox/-Dox
# [10] = measured here: total cells with miR-34 induction, stronger effect = lower value
# [11] = measured here: total cells without miR-34 induction
# [12] = MELAS cybrid survival, CellTiter-Glo 48 h, stronger effect = higher value
# [13] = Rieske KO mouse fibroblast survival, CellTiter-Glo 72 h
smiles,measurement,setting,value
CCOc1ccccc1N=Nc1c(C)[nH]n(-c2nc(-c3ccccc3)cs2)c1=O,outcome,[1],inactive
same,outcome,[2],inactive
same,outcome,[3],inactive
same,outcome,[4],inactive
c1cc(-c2cnn3cc(-c4ccc(N5CCNCC5)cc4)cnc23)c2cccnc2c1,AC50,[1],7.42 µM (active)
same,AC50,[2],6.61 µM (active)
same,AC50,[5],7.42 µM (active)
same,IC50,[4],9.34 µM (active)
same,fold change,[6]; [8],1.02 (inactive)
same,fold change,[6]; [9],0.321
same,cell count,[6]; [10],216
same,cell count,[6]; [11],212
same,z-score,[7]; [12],1.7 (inactive)
same,z-score,[7]; [13],0.379
CN1CCN(C2CCN(C(=O)Nc3cc(Oc4ccc(NC(=O)C5(C(=O)Nc6ccc(F)cc6)CC5)c(F)c4)ccn3)CC2)CC1,AC50,[1],18.6 µM (active)
same,AC50,[2],20.9 µM (active)
same,AC50,[5],13.2 µM (active)
same,IC50,[4],23.5 µM (active)
same,fold change,[6]; [8],0.875 (inactive)
same,fold change,[6]; [9],0.529
same,cell count,[6]; [10],3130
same,cell count,[6]; [11],3570
same,z-score,[7]; [12],-0.56 (inactive)
same,z-score,[7]; [13],0.282
CC(C)NC(=O)N1CC[C@H](N=C2Nc3cc(F)ccc3N(CC(F)F)c3ccc(Cl)cc32)C1,outcome,[1],inactive
same,outcome,[2],inactive
same,outcome,[3],inactive
same,outcome,[4],inactive
NS(=O)(=O)c1ccc(S(=O)(=O)Nc2cccc3c(Cl)c[nH]c23)cc1,AC50,[1],3.32 µM (active)
same,AC50,[2],0.934 µM (active)
same,AC50,[3],1.18 µM (active)
[2H]C([2H])([2H])C(O)([C@@H](C)/C=C/[C@@H](C)[C@H]1CC[C@H]2/C(=C/C=C3C[C@@H](O)C[C@H](O)C3)CCC[C@]12C)C([2H])([2H])[2H],outcome,[1],inactive
same,outcome,[2],inactive
same,outcome,[3],inactive
O=C(CCl)Nc1cccc(NC2=NS(=O)(=O)c3ccccc32)c1,AC50,[1],11.8 µM (active)
same,AC50,[2],9.34 µM (active)
same,AC50,[3],5.25 µM (active)
OC[C@H]1O[C@@H](S[C@@H]2O[C@H](CO)[C@H](O)[C@H](n3cc(-c4cccc(F)c4)nn3)[C@H]2O)[C@H](O)[C@@H](n2cc(-c3cccc(F)c3)nn2)[C@H]1O,outcome,[1],inactive
same,outcome,[2],inactive
same,outcome,[5],inactive
same,outcome,[4],inactive
COc1ccc(CNC(=O)Nc2ncc([N+](=O)[O-])s2)cc1,AC50,[1],18.6 µM (active)
same,AC50,[2],20.9 µM (active)
same,AC50,[5],20.9 µM (active)
same,fold change,[6]; [8],1.06 (inactive)
same,fold change,[6]; [9],0.577
same,cell count,[6]; [10],5600
same,cell count,[6]; [11],5270
same,z-score,[7]; [12],-0.43 (inactive)
same,z-score,[7]; [13],-0.202
Cc1nc(NC(=O)N2CCCC2C(N)=O)sc1-c1ccnc(C(C)(C)C(F)(F)F)c1 (stereo not given),AC50,[1],5.25 µM (active)
same,AC50,[2],2.63 µM (active)
same,AC50,[5],2.35 µM (active)
same,IC50,[4],13.2 µM (active)
same,fold change,[6]; [8],0.937 (inactive)
same,fold change,[6]; [9],0.696
same,cell count,[6]; [10],5770
same,cell count,[6]; [11],6170
same,z-score,[7]; [12],-0.255 (inactive)
same,z-score,[7]; [13],-0.201
Cn1cc(-c2nc(N[C@@H]3CCCC[C@@H]3N)c(F)c3c2C(=O)NC3)cn1,outcome,[1],inactive
same,outcome,[2],inactive
same,outcome,[3],inactive
same,outcome,[4],inactive
CC(C)[C@H]1C(=O)N[C@@H](CCCN=C(N)N)C(=O)NCC(=O)N[C@@H](CC(=O)O)C(=O)N[C@H](Cc2ccccc2)C(=O)N1C,outcome,[1],inactive
same,outcome,[2],inactive
same,outcome,[3],inactive
same,outcome,[4],inactive
COc1cc(C)[nH]c(=O)c1CN1CCc2c(Cl)cc([C@H](OC)C3COC3)c(Cl)c2C1=O,outcome,[1],inactive
same,outcome,[2],inactive
same,outcome,[3],inactive
same,outcome,[4],inactive
O=[N+]([O-])c1ccc(-c2nc(-c3ccc(F)cc3)c(-c3ccncc3)[nH]2)cc1,AC50,[1],26.3 µM (active)
same,AC50,[2],18.6 µM (active)
same,AC50,[5],26.3 µM (active)
same,outcome,[4],inactive
same,fold change,[6]; [8],1.15 (inactive) and 0.939 (inactive)
same,fold change,[6]; [9],1.13 and 1.14
same,cell count,[6]; [10],4420 and 5750
same,cell count,[6]; [11],3850 and 6120
C[C@@H]1O[C@@H](O[C@@H]2\C=C/C=C\C=C/C=C\C[C@H](C)OC(=O)/C=C\[C@H]3O[C@@H]3C[C@H](O)C[C@]3(O)C[C@@H](O)[C@@H](C(=O)O)[C@H](C2)O3)[C@H](O)[C@H](N)[C@@H]1O,outcome,[1],inactive
same,outcome,[2],inactive
same,outcome,[3],inactive
same,outcome,[4],inactive
NCC1CCN(c2nccc(-c3ccc4ccccc4c3)n2)CC1,AC50,[1],11.8 µM (active)
same,AC50,[2],16.6 µM (active)
same,AC50,[3],10.5 µM (active)
CN[C@@H](C)C(=O)N[C@@H]1C(=O)N(Cc2c(C)ccc3ccccc23)c2ccc(C#N)cc2N(C(C)=O)[C@H]1C,outcome,[1],inactive
same,outcome,[2],inactive
same,outcome,[3],inactive
same,outcome,[4],inactive
O=C(Nc1ccc(-c2ccnc(Nc3ccc(N4CCOCC4)cc3)n2)cc1)C1CCCN1 (stereo not given),AC50,[1],18.6 µM (active)
same,AC50,[2],18.6 µM (active)
same,AC50,[5],16.6 µM (active)
same,outcome,[4],inactive
same,fold change,[6]; [8],0.711 (inactive)
same,fold change,[6]; [9],0.977
same,cell count,[6]; [10],5090
same,cell count,[6]; [11],7160
same,z-score,[7]; [12],-0.234 (inactive)
same,z-score,[7]; [13],-0.152
C[C@@]1(c2ncncc2F)NC(=O)c2cc(-c3cn[nH]c3)ccc21,outcome,[1],inactive
same,outcome,[2],inactive
same,outcome,[3],inactive
same,outcome,[4],inactive
CNC(=O)c1ccc2c(C(=Nc3cccc(CN(C)C)c3)c3ccccc3)c(O)[nH]c2c1,outcome,[1],inactive
same,outcome,[2],inactive
same,outcome,[3],inactive
same,outcome,[4],inactive
same,fold change,[6]; [8],0.967 (inactive)
same,fold change,[6]; [9],0.894
same,cell count,[6]; [10],7720
same,cell count,[6]; [11],7990
same,z-score,[7]; [12],-0.483 (inactive)
same,z-score,[7]; [13],-0.984
C[C@H]1CN(C2COC2)CCN1c1ccc(Nc2cc(-c3ccnc(N4CCn5c(cc6c5CC(C)(C)C6)C4=O)c3CO)cn(C)c2=O)nc1,outcome,[1],inactive
same,outcome,[2],inactive
same,outcome,[3],inactive
same,outcome,[4],inactive
C[N+](C)(C)CC(=O)O,outcome,[1],inactive
same,outcome,[2],inactive
same,outcome,[5],inactive
same,outcome,[4],inactive
CC(C)(C(=O)NCC(F)(F)C(F)(F)F)C(=O)N[C@@H]1C(=O)Nc2ccccc2-c2ccccc21,outcome,[1],inactive
same,outcome,[2],inactive
same,outcome,[3],inactive
same,outcome,[4],inactive
CN1CCN(c2ncc(-c3cc(Cl)cc(Cl)c3Cl)c(N)n2)CC1,outcome,[1],inactive
same,outcome,[2],inactive
same,outcome,[3],inactive
same,outcome,[4],inactive
NS(=O)(=O)OC[C@@H]1C[C@@H](n2ccc3c(N[C@H]4CCc5ccccc54)ncnc32)C[C@@H]1O,AC50,[1],1.48 µM (active)
same,outcome,[2],inactive
same,outcome,[3],inactive
same,outcome,[4],inactive
